# Out of some 4,800 compounds screened, about 410 (8.5%) showed an effect of 50% or more. For the sample, strong results were picked, then their nearest neighbours and some compounds at random.
# Tested on: Plasmodium falciparum
# Assay: Confirmatory screen in NF54 pLDH assay, in single point, at 2uM, 72h
# Format: functional, Erythrocyte
# Settings: timepoint 72 hour
row,Compound,% Inhibition
1,CCc1sc(N(C(=O)Cc2ccccc2)c2ccc(C)cc2C)nc1-c1ccc(Cl)cc1,12%
2,COc1cc(N2CCn3c(nc4ccccc43)C2)ccc1NC(=O)c1ccc(C)cc1,-23%
3,O=c1cc(-c2ccccc2)n(S(=O)(=O)c2ccccc2)o1,-7%
4,C[C@H]1CCCN(c2nc(-c3ccccn3)nc3ccccc23)C1,98%
5,c1ccc(-c2noc(-c3ccc(NC4CCCCC4)nn3)n2)cc1,60%
6,O=C(N[C@@H]1CC=C(c2ccc(F)cc2)CC1)c1nc2n(n1)CCCN2,10%
7,O=S(=O)(Nc1cccc2cccnc12)c1cccs1,64%
8,COc1ccccc1NC(=O)CC1CS(=O)(=O)CC1CC(=O)Nc1ccccc1OC (stereo not drawn),13%
9,O=C(CN1CCN(Cc2ccc(F)cc2)C1=O)NC1CCCCCCC1,0%
10,Cc1ccc(CCC(=O)N2CC[C@H](C)S(=O)(=O)CC2)s1,9%
11,CCc1ccc(NC(=O)[C@H](C)N2CCC(NS(=O)(=O)c3cccs3)CC2)cc1,77%
12,CC(C)(C)OC(=O)CN(c1cc(F)cc(F)c1)S(=O)(=O)c1ccc2nncn2c1,-2%
13,CCCCCn1c(NCc2cc(Cl)ccc2O)nc2ccccc21,21%
14,Cc1ccc(N2C(=O)CN(CC(C)C)[C@H]3CS(=O)(=O)C[C@H]32)cc1,14%
15,CCOc1cc(Cl)ccc1C(=O)NC1CCN(C[C@H]2CCOC2)CC1,5%
16,CC[C@@H](Cc1ccccc1Br)C(=O)NCCC(N)=O,-6%
17,COc1ccc(-c2nccn3cc(C(=O)NCCc4ccncc4)nc23)cc1,5%
18,COc1ccc(-c2c(C(F)(F)F)n[nH]c2-c2ccc(OCc3ccccc3F)cc2O)cc1,91%
19,Cc1cccc(CNC(=O)NC2CCOC2c2ccc(Cl)cc2)n1 (stereo not drawn),-15%
20,O=C1NCCC[C@@H]1Nc1ccc(C(F)(F)F)nn1,2%
21,CC(C)(C)c1nc(Cn2cnc3ncc(Br)cc32)no1,6%
22,O=C(NCC1CCCCC1O)c1cnn2ccncc12 (stereo not drawn),-5%
23,Cc1c(NC(=O)N2CCC(C)C(n3ccnc3)C2)cccc1N(C)C (stereo not drawn),7%
24,COc1ccc(NS(=O)(=O)c2ccc(NC(=O)CN(c3ccc(F)cc3)S(C)(=O)=O)cc2)cc1,12%
25,CC(C)CC[C@@H](CCNCCN(C)C)c1ccc(Cl)cc1,103%

row,Compound,% Inhibition
1,CN(Cc1ccc(-c2ccccc2)cc1)c1cc([C@H]2C[C@@H](N)C2)nc(N)n1,54%
2,Cc1nc2ccccc2cc1OCc1ccc(F)cc1,12%
3,O=C(NS(=O)(=O)C1CCOCC1)c1csc(-c2ccco2)n1,-10%
4,Cc1ccc(C(N)C(C)S(C)(=O)=O)cc1 (stereo not drawn),-18%
5,Cc1nc(-c2ccc(N3CCC(NCCCn4ccnc4)CC3)cc2)cs1,23%
6,CC(C)c1nc(CN(C)[C@@H](C)C(=O)Nc2nccs2)cs1,23%
7,CCN1CCN(C(=O)c2ccccc2N2CCC(NC(=O)c3cccc(Br)c3)CC2)CC1,40%
8,CN(Cc1ccccc1)C(=O)C[C@H]1CCN(C(=O)NC2CCCC2)C1,2%
9,COc1ccc(C(=O)N(CCO)CCN2CCOCC2)c(OC2CCCC2)c1,11%
10,N#Cc1ccc(NC(=O)[C@](F)(OC(F)(F)C(F)(F)C(F)(F)F)C(F)(F)F)cc1,-2%
11,N#Cc1cc(O)c(-c2c(O)n[nH]c2-c2ccccc2)cc1C#N,10%
12,CCCn1nnc(N(C(=O)c2cc(Br)cc(C)c2OC)C(=O)c2cc(Br)cc(C)c2OC)n1,0%
13,COc1cc(N)c(NC(C)=O)cc1Cl,7%
14,Nc1nc(C2CC(N)C2)cc(N2CCC(Oc3ccccc3Cl)CC2)n1 (stereo not drawn),65%
15,CC(C)(C)NC(=O)C1CCN(C[C@@H]2CC=CCC2)CC1,10%
16,Cc1cc(-c2nc(C3(c4ccncc4)CCC3)no2)ccn1,4%
17,CC1=NN(c2ncc(C(F)(F)F)cc2Cl)C(=O)c2ccccc2O1,6%
18,O=C(c1ccccc1)C1C(c2ccccc2)N1C(=O)c1ccc(Cl)cc1Cl (stereo not drawn),6%
19,CC(C)CCO[C@@H](C)C(=O)NC1CCN(CC(=O)NC(C)C)CC1,5%
20,Cc1nn(C)c(NC(=O)c2ccc(C(C)(C)C)cc2)c1C1=CCCCC1,-5%
21,CC1CCN(C[C@H](O)C(F)(F)F)CC1,5%
22,Cc1noc(CCNC(=O)N2CCCCC[C@H]2c2ccc(C)o2)n1,-1%
23,CC(=O)N[C@@H]1CN(Cc2nccn2Cc2ccccc2)C[C@H]1c1nccn1C,12%
24,COc1cc(C(=O)Nc2nnc(-c3ccc(C)s3)[nH]2)on1,9%
25,COc1cc(CN(CC(N)=O)C(C)C)ccc1C,9%

row,Compound,% Inhibition
1,CCN1C(=O)CN(C(=O)c2cccc(C)c2)CC12CCOCC2,9%
2,Cc1cc(C)n(-c2nnc(-c3ccccc3)c(-c3ccccc3)n2)n1,10%
3,CCOc1ccc(-n2c(CN3CCN(C(=O)c4ccco4)CC3)nc3ccccc3c2=O)cc1,14%
4,Cn1cc(C(C(=O)O[C@@H]2C[C@@H]3CC[C@@]2(C)C3(C)C)c2cn(C)c3ccccc23)c2ccccc21,3%
5,Cc1cc(C)c2nc(C)cc(Nc3ccc(O)cc3)c2c1,103%
6,CC(C1Cc2ccccc2O1)N(C)C(=O)c1n[nH]c2c1CCC2 (stereo not drawn),-6%
7,COc1ccc(-c2nnc(COc3ccc(-c4ccccc4)cc3)s2)cc1,-10%
8,CN1C(=O)[C@H](O)N(c2cccc3ccccc23)C1=O,9%
9,CC1CN(C(=O)C(C(C)C)N2CC(C)OC(C)C2)CCO1 (stereo not drawn),-12%
10,Cc1ccn2c(CN3CCN([C@H]4CCN(Cc5ccccc5)C4)CC3)c(C)nc2c1,9%
11,Cn1c(C(C)(C)C)nc2cc(NC3CCC4(CC3)OCCO4)ccc21,-16%
12,CCn1cc(-c2nc(-c3ccccc3C)no2)c(=O)c2cc(F)c(N3CCCCC3)cc21,42%
13,COc1ccccc1CNC(=O)c1cnn2c3c(cnc12)CCCC3,-2%
14,CC(CC1OCC(C[N+]2(Cc3ccccc3)CCCCC2)O1)CC(C)(C)C (stereo not drawn),56%
15,CS(=O)(=O)N1CC[C@H](CC(=O)N2CCN(c3ccc(F)cc3)CC2)C1,-21%
16,CN1CCC(N2CCC(CN(Cc3ccncc3)Cc3c(F)cccc3Cl)CC2)CC1,99%
17,Nc1nc(Cc2ccccc2)c(Br)c(=O)[nH]1,5%
18,CC(C)CCn1nnnc1[C@]1(N(C)C)CCCN(C(=O)c2cccn2C)C1,-12%
19,COc1ccc(CCc2nc(NC(=O)c3[nH]nc4c3CCC4)n[nH]2)cc1,-15%
20,COc1ccc(Nc2nnc(/C=C/c3ccccc3)c(=O)n2N)cc1,16%
21,Cc1c(NC(=O)c2ccccc2-c2ccccc2)ccc(N2CCCC2=O)c1NC(=O)c1ccccc1-c1ccccc1,-15%
22,COc1ccc(C)c2sc(N(CCCn3ccnc3)C(=O)Cc3ccc(F)cc3)nc12,85%
23,Cc1ccc(S(=O)(=O)N2CCC[C@H](C(=O)NCc3cccc(NC(=O)N4CCCC4)c3)C2)s1,8%
24,C[C@H](NC(=O)c1cc(-c2ccc(F)cc2)ns1)c1ccccn1,9%
25,CCOC(=O)c1ncn(C2CCN(C(=O)c3cccc(Cn4ccnc4)c3)CC2)c1N,5%

row,Compound,% Inhibition
1,CC(C)C(C(=O)O)N1Cc2c(cc(O)c3c2OC2(C3)C(C)CCC3C(C)(C)C(O)CCC32C)C1=O (stereo not drawn),5%
2,COc1cc(C(=O)NC2CCCCC2)cc2occc12,0%
3,CC(C)NC(=O)N(C)Cc1ccc(F)cc1,8%
4,O=C1C2CC=CCC2C(=O)N1CNc1ccc(Cl)cc1 (stereo not drawn),-9%
5,Cc1cc(C(=O)N[C@@H](C)c2nnc3n2CCCCC3)c(C)s1,3%
6,COc1cccc(CNC(C)(C)C)c1OCC(=O)NC(C)(C)C,-4%
7,Cc1ccc(-c2ccnn2C)cc1NC(=O)[C@H]1CCCOC1,13%
8,COc1cccc(CNCc2ccc3c(c2)OCO3)c1OCc1ccc(Cl)cc1Cl,10%
9,COc1ccc(C(=O)C[n+]2nc(CNc3ccc(Br)cc3)n3c2CCCCC3)cc1,82%
10,CC(=O)c1ccc(NC(=O)Cn2c(-c3ccccc3)nc(C)cc2=O)cc1,10%
11,O=C(Nc1cccc2cccnc12)c1ccccn1,87%
12,CCC(C#N)(CC)c1nc(-c2cc(N)nc3ccccc23)no1,8%
13,c1ccc(-c2ccccc2NCn2nnc3ccccc32)cc1,-9%
14,COc1ccc(F)c(NC(=O)N(CCO)C(C)C)c1,10%
15,CCNc1nc(C)cc(Nc2ccc(NC(=O)c3cc(C)ccc3C)cc2)n1,99%
16,CC(C)C(CNCc1nnn(C)n1)C(C)C,11%
17,O=C(Nc1ccc(N2CCCCCC2)cc1C(=O)O)c1ccc(Cl)cc1,9%
18,Cc1cnccc1NCCNC1CCN(c2ccc3c(c2)CCC3)CC1,77%
19,O=C(NC1CCCC1)c1cnn2c3c(cnc12)CCCCCC3,11%
20,Fc1ccccc1N1CCN(C2CCN(Cc3c[nH]c4ccccc34)CC2)CC1,33%
21,COc1ccc(-c2c(-c3cccc(OC)c3)[nH]c3c2c(=O)[nH]c(=O)n3C)cc1,97%
22,CCCCCNC(=O)NCc1ncoc1C,4%
23,O=C(CCCc1ccccc1)Nc1cc(C2CC2)nn1-c1nc(-c2ccccc2)cc(=O)[nH]1,36%
